SMILES strings stand for the structures. Among all 65,000 compounds or so, about 2,100 (3.2%) showed an effect of 50% or more. The median lay at about -52%. Many of the other results were omitted from the sample, so strong results are more common in it than they were.

This test relates to Plasmodium falciparum. In words: Screen against P. falciparum Asexual Blood Stage (ABS), at 5uM. It counts as functional, Dd2. As to conditions: tested at 5 uM.
In the case of `Fc1ccc(CC2CCN(Cc3cscn3)CC2)cc1`, the INHIBITION was 50.7%.

With `O=C(NC1CCCC1)c1nc(COc2ccc3c(c2)OCO3)no1`, the INHIBITION is recorded as -118%.

`CCCn1cc(-c2cc(-c3cc(CC)n[nH]3)c(C#N)c(N)n2)c(C)n1`: the INHIBITION was -20.1%.

Regarding `CC(C)CN1C(=O)C2(CCN(Cc3nccs3)C2)c2ccccc21` (stereo not drawn), the INHIBITION is reported as -54.5%.

With `CN(C)CCN(C)c1nc(CCc2ccccc2)nc2c1cnn2C`, the INHIBITION came to 51.9%.

In the case of `Cc1ccccc1NC(=O)N1CCN(Cc2noc(C3CC3)n2)CC1`, the INHIBITION is given as -69.4%.

`CCN(c1ccc(C(=O)NCc2cc[nH]n2)cc1)C(C)C`: the INHIBITION was 60.1%.

In the case of `CC(C)N(C)Cc1cnc2n1CCN(Cc1cccc(C#N)c1)C2`, the INHIBITION is listed as 10.6%.

In the case of `CCN(CC1CCOC1)S(=O)(=O)Cc1ccccc1Cl` (stereo not drawn), the INHIBITION turned out to be -53.1%.

Take `Cc1nc(CO[C@@H]2CN(Cc3cnn(C)c3)[C@@H]3COC[C@@H]32)cs1`: the INHIBITION was -12.8%.

As for `CCO[C@H]1C[C@@H](O)C12CCN(C1CCN(c3ccccc3C)CC1)CC2`, the INHIBITION is given as 10.7%.

For `CCOc1ccc(Cl)cc1C1CCCCN1` (stereo not drawn), the INHIBITION is on record as 68.8%.

Consider `CN1CCCc2c1nc1c(c2N)CCC1`, for which the INHIBITION is given as -49.7%.

For the compound `O=C(Cc1cccc(Cl)c1)N[C@@H]1CCNC[C@H]1O`, the INHIBITION is reported as -75.4%.

Regarding `CC(=O)Nc1ncc(S(=O)(=O)Nc2ccc3c(c2)OCCO3)s1`, the INHIBITION is recorded as -316%.

With `Cc1ccc(C(=O)N2CCC(c3n[nH]c(C4CC4)n3)CC2)cc1F`, the INHIBITION is given as -91.9%.

For `O=C(O)c1cc(-c2ccn(CC3CC3)n2)n2ccccc12`, the INHIBITION is on record as -74.2%.

With `Cc1cccc(CN2CCCC3(CCN(C4CCSCC4)C3)C2=O)c1` (stereo not drawn), the INHIBITION came to 6.83%.

On to `CC(C(=O)N1CCc2sccc2C1)N1CCC(N2CCCC2)CC1` (stereo not drawn), for which the INHIBITION turned out to be 53%.

Take `CN1CC[C@H]2[C@H](C[C@@H](Cn3cncn3)N2c2nccs2)C1`: the INHIBITION is on record as -37.1%.

For `O[C@@H]1C[C@H]2CN(Cc3ccccc3)[C@H](Cc3ccccc3)CN2C1`, the INHIBITION turned out to be 69.1%.

For the compound `CCNC(=O)NC(=O)C(C)N(C)CCOc1ccccc1C` (stereo not drawn), the INHIBITION was determined as -80.5%.

Regarding `CSCC[C@H](N)c1nnc(SCC(=O)Nc2ccc(Br)cc2)o1`, the INHIBITION is recorded as -102%.

Regarding `COCCN1CCC2(CC1)COc1ccccc1S(=O)(=O)N(C)C2`, the INHIBITION is -7.6%.

`c1ccc(CN2CCC3(CC2)CCN(c2ccccn2)C3)nc1`: the INHIBITION is on record as 3.14%.

With `Cc1ncc(CNC(=O)CCOc2ccccc2)c(C2CCCN2C)n1` (stereo not drawn), the INHIBITION is -57%.

As to `Cc1cc(CNc2ccccc2Cl)no1`, the INHIBITION is 40.4%.

Turning to `COC(=O)NCC(=O)NC(c1ccc(Cl)cc1)C(F)(F)F` (stereo not drawn), the INHIBITION was 38%.

As to `Cc1c[nH]nc1C1CCCN1Cc1nccn1C` (stereo not drawn), the INHIBITION was found to be 57.3%.

On to `CCOc1nn(CC)cc1-c1nnc(SCc2ccccn2)n1C`, for which the INHIBITION turned out to be -121%.

As to `COc1ccccc1-c1nccnc1C1CCN(C(C)=O)CC1`, the INHIBITION is given as -20.5%.

For the compound `COc1c(CNC2CCCOc3ccccc32)c(C)nn1C` (stereo not drawn), the INHIBITION is -42.2%.

For the compound `O=C(CNC(=O)c1cnccn1)Nc1ncc[nH]1`, the INHIBITION is on record as -51.8%.

Consider `NC(=O)c1ccccc1Oc1cccc(C2CCCNC2)n1` (stereo not drawn), for which the INHIBITION stood at 55.8%.

Turning to `COCC(=O)N1CCOC2(CCCN(c3cnccn3)C2)C1` (stereo not drawn), the INHIBITION was -88.3%.

In the case of `O=C1CC2(CCCCN2C(=O)Cc2ccccc2)CN1c1cccnc1` (stereo not drawn), the INHIBITION was -37.3%.

As for `O=C(NCCN1CCCC1)C1(c2ccc(Cl)cc2)CCOCC1`, the INHIBITION worked out at 63.7%.

In the case of `N#Cc1cnc(NCCCN2C(=O)COc3ccccc32)c(Cl)c1`, the INHIBITION is reported as -73.7%.

Take `O=C1CCC2(CCCN(C(=O)c3cccnc3)CC2)N1` (stereo not drawn): the INHIBITION is -40.9%.

Take `CS(=O)(=O)N1CCC2(CCN(C(=O)c3cccnc3)CC2)C1`: the INHIBITION is on record as -35.5%.

Regarding `Cc1cnc(C(=O)N2Cc3cc(Cl)ccc3OC3(CCOCC3)C2)cn1`, the INHIBITION is -30.5%.

Regarding `CCc1ccc(CN(CCCn2ccnc2)Cc2ccc(C)s2)o1`, the INHIBITION is 21.9%.

As for `CC(=O)N1CCN(c2ccccc2CNc2cc(F)cc(F)c2)CC1`, the INHIBITION is listed as 14%.

On to `O=c1[nH]c(N2CC(O)C2)nc2c1cnn2-c1ccccc1`, for which the INHIBITION was -202%.

`Cn1cc(C[C@H]2[C@H](O)CCN2Cc2ccc(F)cc2)cn1`: the INHIBITION was 6.42%.

For `Cc1cnn(CC(C)NCc2ccc(OCC(N)=O)cc2)c1` (stereo not drawn), the INHIBITION was -49.9%.

`COc1cc2c(c(OC)c1OC)CCN(CCn1cncn1)CC2`: the INHIBITION was -167%.

Consider `CCCn1ncc(CN(Cc2cccnc2)Cc2ccsc2)c1C`, for which the INHIBITION was -129%.

As to `CCOc1ccccc1C(N)CC(C)C` (stereo not drawn), the INHIBITION is 33.2%.

In the case of `c1ccc2c(c1)CCN(c1ncnc3sc4c(c13)CCNC4)C2`, the INHIBITION is -28.5%.

On to `Cn1cnc2c1C(COCc1ccccc1)N(Cc1ccncc1)CC2` (stereo not drawn), for which the INHIBITION was determined as 51.6%.

As to `Cn1cccc1CN1CCc2ncnc(-c3cccnc3)c2CC1`, the INHIBITION was 0.898%.

On to `O=C(CO[C@@H]1CC[C@H]2[C@H]1OCCN2Cc1ccccn1)N1CCCC1`, for which the INHIBITION is on record as -59.6%.

(Values after ChEMBL document CHEMBL4513216, “Probing the Open Global Health Chemical Diversity Library for Multistage-Active Starting Points for Next-Generation Antimalarials” (ACS Infect Dis, 2020).)
